Inconclusive results are not listed. Entries that show only a call come without a potency. Activity calls are given as the source filed them. The call rests on the fitted dose curve; in most records, active means well fitted cell-killing curve with a large enough effect; inconclusive means small, poorly fitted or top-dose-only effect, or effect the other way; inactive means no such curve, though single readings can be large or run the other way.
Further: nearly all actives have a fitted effect of over 30% in size.
Potency means the concentration at half of the fitted maximal effect.

One test in a line: Quantitative High-Throughput drug screen in 47 multiple myeloma cell lines against the NCATS MIPE library collection: Karpas620_DSMZ cell viability assay (AID 1918959). The settings on record: Karpas620 myeloma viability, CellTiter-Glo ATP luminescence, 48 h; series mostly up to 45.8 µM. In short, it runs like this:
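Inhibition of cell viability is measured here. Each line was plated at 500 cells per well, treated with MIPE 4.0 drugs, kept 48 hours at 37C, then assayed for ATP content by CellTiter-Glo luminescence.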
Background: In ATP-based viability assays light output follows the ATP content of the culture.
For `CC[C@]1(O)C[C@@H]2CN(CCc3c([nH]c4ccccc34)[C@@](C(=O)OC)(c3cc4c(cc3OC)N(C=O)[C@@H]3C45CCN4CC=C[C@](CC)([C@H]45)[C@@H](OC(C)=O)[C@]3(O)C(=O)OC)C2)C1` (some centres undefined), the Potency result is “inactive”.
Turning to `CC1(C)Cc2c(sc(NC(=S)NC(=O)c3ccccc3)c2C(=O)O)CO1`, the Potency is 5.9 µM (active).
In the case of `O=C1NC(=O)C(=Cc2ccc(-c3ccc(F)cc3)o2)S1`, the Potency result was “inactive”.
`COc1ccc(C2Sc3ccccc3N(CCN(C)C)C(=O)C2OC(C)=O)cc1` (centres undefined): the Potency entry was “inactive”.
For the compound `CC1CCC(C(=O)N(c2cc(C#CC(C)(C)C)sc2C(=O)O)C2CCC(O)CC2)CC1` (centres undefined), the Potency result is “inactive”.
As to `COC(=O)N[C@H](C(=O)N1CCC[C@@H]1c1ncc(-c2ccc(-c3ccc(-c4cnc([C@@H]5CCCN5C(=O)[C@@H](NC(=O)OC)C(C)C)[nH]4)cc3)cc2)[nH]1)C(C)C`, the Potency is 16.6 µM (active).
As to `Cc1c[nH]c(C=C2C(=O)Nc3ccccc32)c1CCC(=O)O`, the Potency result is “inactive”.
Turning to `C[C@H](NC(=O)c1sccc1OCc1ccc(Cl)cc1)c1ccccc1`, the Potency entry is “inactive”.
Take `CCn1c(C(=O)N(C2CC2)C2CC2)cc2c3c(ncn3C)c(Nc3cc(C)n(C)n3)nc21`: the Potency result is “inactive”.
Take `CC(C)n1nc(-c2ccc3oc(N)nc3c2)c2c(N)ncnc21`: the Potency is 1.18 µM (active).
For `COc1ccc2c(Oc3ccc(NC(=O)c4c(C)n(CC(C)(C)O)n(-c5ccccc5)c4=O)nc3)ccnc2c1`, the Potency result was “inactive”.
On the same count and under the same terms, the result for `NC1=N[C@@]2(c3cc(NC(=O)c4ccc(F)cn4)ccc3F)COC[C@@H]2CS1` reads 0.418 µM (active).
The same measure, in the same setting: the result for `COc1ccc(-n2c(C)c([N+](=O)[O-])c3ccc(O)cc32)cc1` reads “inactive”.
As for `O=C(Nc1cccc(Br)c1)c1cccc(S(=O)(=O)N2CCCCCC2)c1`, the Potency was 20.9 µM (active).
Same read-out and setting: the result for `COCCCCC(=NOCCN)c1ccc(C(F)(F)F)cc1` reads “inactive”.

A short description of a further test: Quantitative High-Throughput drug screen in 47 multiple myeloma cell lines against the NCATS MIPE library collection: KMM1_JCRB cell viability assay (AID 1918960). The following applies: KMM1 myeloma viability, CellTiter-Glo ATP luminescence, 48 h; series mostly up to 45.8 µM. In outline:
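Myeloma cells, 500 per well, were exposed to MIPE 4.0 drugs by pin transfer for 48 h at 37 °C, 5% CO2. Viability was read as ATP luminescence with CellTiter-Glo, normalised to DMSO-only (100%) and medium-only (0%) wells.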
On to `CC(C)(C)Cn1c(N)nc2ccc(-c3[nH]c(C(C)(C)C)nc3-c3ccc(F)cc3)nc21`, for which the Potency entry is “inactive”.
As to `COc1ccc2cc(-c3nc(-c4ccc(S(C)=O)cc4)[nH]c3-c3ccncc3)ccc2c1` (centres undefined), the Potency was 23.5 µM (active).
As for `COC1CCC(N(C(=O)C2CCC(C)CC2)c2cc(C3=CCCCC3)sc2C(=O)O)CC1` (centres undefined), the Potency entry was “inactive”.
On the same count and under the same terms, the same measure for `Nc1nc(F)nc2c1ncn2[C@@H]1O[C@H](COP(=O)(O)O)[C@@H](O)[C@H]1O`: “inactive”; for `O=C(Nc1ccccc1Br)N[C@@H]1CCN(c2ccc(C(F)(F)F)cn2)C1`: “inactive”; for `Cc1cc(OCCCc2c(C(=O)O)n(Cc3cccnc3)c3c(-c4c(COc5ccc(N6CCN([S+](C)(=O)[O-])CC6)cc5)nn(C)c4C)cccc23)cc(C)c1Cl`: 9.35 µM (active).
Take `COc1ccc2c3c1OC1C[C@@H](O)C=C[C@@]31CCN(C)C2` (some centres undefined): the Potency result is “inactive”.
The same measure, in the same setting: the result for `Cc1ccc([C@@H]2O[C@H](CO)[C@@H](O)[C@H](O)[C@@H]2O)cc1Cc1ccc(-c2ccc(F)cc2)s1` reads 16.6 µM (active); that for `CC[C@]1(O)C[C@@H]2CN(CCc3c([nH]c4ccccc34)[C@@](C(=O)OC)(c3cc4c(cc3OC)N(C=O)[C@@H]3C45CCN4CC=C[C@](CC)([C@H]45)[C@@H](OC(C)=O)[C@]3(O)C(=O)OC)C2)C1` (some centres undefined), “inactive”.
For the compound `CO[C@H]1C=CO[C@@]2(C)Oc3c(C)c(O)c4c(O)c(c5c(c4c3C2=O)NC2(CCN(CC(C)C)CC2)N=5)=NC(=O)C(C)=CC=C[C@H](C)[C@H](O)[C@@H](C)[C@@H](O)[C@@H](C)[C@H](OC(C)=O)[C@H]1C`, the Potency entry was “inactive”.
As to `O=C1NC(=O)C(=Cc2ccc(-c3ccc(F)cc3)o2)S1`, the Potency is 5.9 µM (active).
Turning to `COc1ccc(C2Sc3ccccc3N(CCN(C)C)C(=O)C2OC(C)=O)cc1` (centres undefined), the Potency entry is “inactive”.
As to `CC1CCC(C(=O)N(c2cc(C#CC(C)(C)C)sc2C(=O)O)C2CCC(O)CC2)CC1` (centres undefined), the Potency entry was “inactive”.
In the case of `COC(=O)N[C@H](C(=O)N1CCC[C@@H]1c1ncc(-c2ccc(-c3ccc(-c4cnc([C@@H]5CCCN5C(=O)[C@@H](NC(=O)OC)C(C)C)[nH]4)cc3)cc2)[nH]1)C(C)C`, the Potency was 16.6 µM (active).
For `Cc1c[nH]c(C=C2C(=O)Nc3ccccc32)c1CCC(=O)O`, the Potency is 18.7 µM (active).
Consider `C[C@H](NC(=O)c1sccc1OCc1ccc(Cl)cc1)c1ccccc1`, for which the Potency result was “inactive”.
Turning to `Cc1cccc(Nc2nc(-c3ccncc3)cs2)c1`, the Potency is 23.5 µM (active).
Same read-out and setting: the result for `NC1=N[C@@]2(c3cc(NC(=O)c4ccc(F)cn4)ccc3F)COC[C@@H]2CS1` reads 3.32 µM (active); that for `CC=CCC(C)C(O)C1C(=O)NC(CC)C(=O)N(C)CC(=O)N(C)C(CC(C)C)C(=O)NC(C(C)C)C(=O)N(C)C(CC(C)C)C(=O)NC(C)C(=O)NC(C)C(=O)N(C)C(CC(C)C)C(=O)N(C)C(CC(C)C)C(=O)N(C)C(C(C)C)C(=O)N1C` (centres undefined), “inactive”.
